We go through 16 compounds from PubChem BioAssay (NCATS).

For assay [1], the target named is Glucocorticoid receptor (Homo sapiens) (UniProt P04150). The experiment in a line: GR-GFP Redistribution (AID 450;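 active means compounds whose dose series gives a full or clear partial fitted curve of increased nuclear translocation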; further: potency means the concentration at half of the fitted maximal effect). The settings on record: U2OS GR-GFP nuclear translocation, laser cytometry, 2 h.
Assay [2] concerns the target Mitogen-activated protein kinase 10 (Mus musculus) (UniProt Q61831). The experiment in a line: JNK3 AlphaScreen Assay (AID 530; active means well fitted curve in either direction with a large enough effect, not every such curve was filed as active;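 further: kinase came from lysate of stimulated human HepG2 cells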; further: potency means the concentration at half of the fitted maximal effect;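 on activity change, negative = inhibition: signal reports phosphorylation of biotinylated GST-cJun 1-79 at Ser73 with 10 µM ATP; on the % scale 0 is the no-effect control and ±100 the full control effect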). The method, boiled down:
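JNK3 came from HepG2 lysates pre-activated with IL-1beta and TNF-alpha and phosphorylated biotinylated GST-cJun (1-79) at 10 uM ATP, pH 7.6, room temperature. Compounds were titrated. AlphaScreen signal used anti-phospho-cJun (Ser73) antibody.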
(In general: Bead proximity is the source of the signal in Alpha formats.)

Assay [3] can be described thus: AP1 Signaling Pathway (AID 357; active means well fitted curve in either direction with a large enough effect, not every such curve was filed as active;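 further: ME-180 reporter cells stimulated with EGF at its EC50 level; on the % scale 0 is the no-effect control and ±100 the full control effect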). The settings on record: ME-180 (cervical carcinoma) AP-1-bla reporter, EGF-induced, beta-lactamase ratio, 5 h; at 17.2 µM (top of the series) unless noted. The method, boiled down: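 Beta-lactamase reporter under AP-1 response element, ME-180 background. Stimulus: EC50 EGF. Compound exposure 5 h, 37 °C. Detection: CCF4, 2.5 h RT, 460/530 nm. Values: AC50 from titration.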

The nature of assay [4]: NFAT Signaling Pathway (AID 444; active means well fitted curve in either direction with a large enough effect, not every such curve was filed as active;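 further: carbachol stimulus at about its EC50 of 1 µM final; on the % scale 0 is the no-effect control and ±100 the full control effect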). To be noted: Jurkat NFAT-bla M1, carbachol, beta-lactamase ratio, 5 h; at 17.2 µM (top of the series) unless noted. The method, boiled down: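 Jurkat cells carrying an NFAT-driven β-lactamase reporter and co-transfected muscarinic M1 receptor were treated with compound plus carbachol (1 uM final, an EC50 level) for 5 h at 37 °C. CCF4 loading followed for 1 h at RT; 460/530 nm ratio gave %activity.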

Assay [5] concerns the target Cytochrome P450 1A2 (Homo sapiens) (UniProt P05177). The experiment in a line: p450-cyp1a2 (AID 410; calls by dose curve; further: potency means the concentration at half of the fitted maximal effect). The method, boiled down:
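Human CYP1A2 (20nM) demethylated Luciferin-ME at its Km (100uM) in 100mM KPO4. After 10 min compound preincubation, NADPH regeneration ran the reaction 60 min at room temperature. Luciferin was read by luminescence, normalized to 57 uM furafylline.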

Assay [6] has as its target 3',5'-cyclic-AMP phosphodiesterase 4B (Homo sapiens) (UniProt Q07343). In words: qHTS Assay for Inhibitors of PDE-IV (AID 607; active means well fitted activation curve with a large enough effect in the main read-out, with a control signal flat, not every such curve was filed as active; further: % of control where 0% means no effect). In short, it runs like this: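 HEK293 ACTOne cells with CNG channel (1000/well), endogenous PDE4; membrane potential dye, compounds up to 22.9 uM final. Fluorescence Ex 535/Em 590; RO 20-1724 (100 uM final) as reference.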
Assay [7] can be described thus: Cell Viability - BJ (AID 421; calls by dose curve;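 further: potency means the concentration at half of the fitted maximal effect; cells exposed to compound for 40 hours at 37 °C before readout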). The settings on record: BJ fibroblast viability, qHTS. In short, it runs like this:
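Normal human BJ foreskin fibroblasts, 1500/well in complete medium, treated 40 hr at 37 °C. Cellular ATP by CellTiter-Glo luminescence; normalized to DMSO and 100 uM tamoxifen, AC50 from Hill fit.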
(Quantitative high-throughput screening tests each substance at several concentrations.)

Assay [8] can be described thus: Cell Viability - Jurkat (AID 426;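 active means dose-dependent loss of cell ATP signal giving a full or clear fitted curve, ranked by lower potency value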; further: potency means the concentration at half of the fitted maximal effect). To be noted: qHTS. The method, boiled down: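 Jurkat (clone E6-1, human T-cell leukemia) cells, 5000/well in complete medium, were exposed to compound for 40 hr at 37 °C. Viability was read as intracellular ATP by CellTiter-Glo luminescence; AC50 came from Hill fits of concentration-response data.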
A short description of assay [9]: Cell Viability - Hek293 (AID 427;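 active means compounds whose dose-response curve shows a full or clear partial loss of cell viability, called from curve shape rather than a numeric limit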;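 further: potency means the concentration at half of the fitted maximal effect; cells exposed to compound for 40 hours at 37 °C before reading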). To be noted: qHTS. In short, it runs like this:
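HEK293 cells in complete medium were exposed to compound for 40 hr at 37 °C, then cellular ATP was read by CellTiter-Glo luminescence. Data were normalized to DMSO (basal) and 100 uM tamoxifen (100% inhibition), and AC50 came from Hill fits.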

Assay [10] can be described thus: Cell Viability - HepG2 (AID 433; calls by dose curve;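 further: potency means the concentration at half of the fitted maximal effect; potency for ATP loss meaning cytotoxicity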). The settings on record: qHTS. In short, it runs like this: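 HepG2 hepatocellular carcinoma cells (1500/well) were treated with compounds for 40 h at 37 °C in complete medium; intracellular ATP was read by CellTiter-Glo luminescence. Data were normalized to DMSO and 100 uM tamoxifen, and AC50 came from Hill fits.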
Assay [11] in a line: Cell Viability - MRC5 (AID 434; calls by dose curve;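 further: potency means the concentration at half of the fitted maximal effect; potency reflects cytotoxicity seen as loss of intracellular ATP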). To be noted: MRC5 lung fibroblast viability, qHTS. The method, boiled down:
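MRC5 normal human lung fibroblasts (1500/well) were treated with compounds for 40 hr at 37 °C in complete medium, and viable cells were measured as intracellular ATP by CellTiter-Glo luminescence. AC50 came from Hill fits, normalized to DMSO and 100 uM tamoxifen.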

Assay [12] in a line: Cell Viability - SK-N-SH (AID 435; calls by dose curve;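 further: potency means the concentration at half of the fitted maximal effect; compound exposure lasted 40 h at 37 °C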). The settings on record: SK-N-SH neuroblastoma cell viability qHTS. The method, boiled down:
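SK-N-SH human neuroblastoma cells (1500/well) were exposed to compounds in complete medium for 40 h at 37 °C, and intracellular ATP was then measured by CellTiter-Glo luminescence. AC50 was taken from Hill fits, normalized to DMSO and 100 uM tamoxifen.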

Assay [13] can be described thus: Cell Viability - NIH 3T3 (AID 541). Further: nearly all actives have a fitted effect of over 25% in size. Further: potency means the concentration at half of the fitted maximal effect.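 On activity change, negative = cytotoxicity: plate controls were DMSO alone for no effect and tamoxifen positive control for full effect.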 To be noted: NIH 3T3 cell viability, qHTS; activity change, negative = cytotoxicity: at 92.2 µM (top of the series). In short, it runs like this:
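NIH 3T3 mouse embryo fibroblasts (1000 cells/well) were plated in complete medium and treated with compound for 40 hr at 37 °C. Viability was read as intracellular ATP by CellTiter-Glo luminescence; AC50 values came from Hill-equation fits of concentration-response data.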

The nature of assay [14]: Cell Viability - HUV-EC-C (AID 542). Further: nearly all actives have a fitted effect of over 35% in size. Further: potency means the concentration at half of the fitted maximal effect. On activity change, negative = cytotoxicity: on the % scale 0 is the no-effect control and ±100 the full control effect. In short, it runs like this: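 HUV-EC-C normal human vascular endothelial cells, 1000 cells/well, pre-incubated 5 hr at 37 °C, then exposed to compounds for 40 hr at 37 °C in complete medium. Viability measured as intracellular ATP by CellTiter-Glo luminescence; AC50 from Hill fits.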
Assay [15] in a line: Cell Viability - H-4-II-E (AID 543). Further: nearly all actives have a fitted effect of over 35% in size. Further: potency means the concentration at half of the fitted maximal effect. In short, it runs like this:
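Rat hepatoma H-4-II-E cells (1500/well) were plated, incubated 5 hr at 37 °C, then exposed to compounds for 40 hr at 37 °C. Cellular ATP was read by CellTiter-Glo luminescence; AC50 came from Hill-equation fits of concentration-response data.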

Assay [16] is described as follows: Cell Viability - SH-SY5Y (AID 544). Further: nearly all actives have a fitted effect of over 55% in size. Further: potency means the concentration at half of the fitted maximal effect.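 On viability change, negative = cytotoxic: 0% = DMSO alone and -100% = 100 µM tamoxifen.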 The settings on record: SH-SY5Y neuroblastoma cell viability; viability change, negative = cytotoxic: at 92.2 µM (top of the series). In short, it runs like this:
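Human neuroblastoma SH-SY5Y cells (1500/well) in complete medium were exposed to compounds for 40 hr at 37 °C; intracellular ATP was then quantified by CellTiter-Glo luminescence after 20 min at room temperature. AC50 came from Hill-equation concentration-response fits.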

The nature of assay [17]: Cell Viability - Renal Proximal Tubule (AID 545). Further: nearly all actives have a fitted effect of over 40% in size. Further: potency means the concentration at half of the fitted maximal effect.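 On activity change, negative = cytotoxicity: 0% = DMSO only and -100% = 100 µM tamoxifen.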 In short, it runs like this:
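Primary rat renal proximal tubule cells (1000/well) were treated with compounds for 40 hr at 37 °C in complete medium. Intracellular ATP was measured by CellTiter-Glo luminescence, and AC50 values came from Hill-equation fits of concentration-response data.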

A short description of assay [18]: Cell Viability - Mesenchymal (AID 546).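 Further: cells exposed to compound for 40 hours before reading.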 Further: potency means the concentration at half of the fitted maximal effect.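 On activity change, negative = cytotoxicity: 0% = DMSO only and -100% = 100 µM tamoxifen.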 The method, boiled down:
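Normal human renal glomerulus-derived kidney mesenchymal cells, 1000 per well in complete medium, were treated with compounds for 40 hr at 37 °C. Viability was read as intracellular ATP by CellTiter-Glo luminescence; AC50 values came from Hill-equation fits of qHTS concentration-response data.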

Assay [19] can be described thus: Cellular Toxicity (caspase-3) HepG2 (AID 654). Further: potency means the concentration at half of the fitted maximal effect. In short, it runs like this: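 HepG2 cells (1500/well) in complete medium were treated with compounds for 16 hr at 37 °C. Caspase-3/7 activity was then read as luminescence from peptide-aminoluciferin cleavage. AC50 came from Hill fits, normalized to DMSO and 100 uM tamoxifen.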

Unmarked numbers belong to inactive results. Results filed as inconclusive are left out. Active and inactive are the calls of the source. Unless noted, the call rests on the fitted dose curve; in most records, active means well fitted curve in the direction sought with a large enough effect; inconclusive means small, poorly fitted or top-dose-only effect, or another doubt; inactive means no such curve, though single readings can be large; an effect the other way counts as inactive or inconclusive.

Glucocorticoid receptor (Homo sapiens), sequence (P04150 whole entry, looked up): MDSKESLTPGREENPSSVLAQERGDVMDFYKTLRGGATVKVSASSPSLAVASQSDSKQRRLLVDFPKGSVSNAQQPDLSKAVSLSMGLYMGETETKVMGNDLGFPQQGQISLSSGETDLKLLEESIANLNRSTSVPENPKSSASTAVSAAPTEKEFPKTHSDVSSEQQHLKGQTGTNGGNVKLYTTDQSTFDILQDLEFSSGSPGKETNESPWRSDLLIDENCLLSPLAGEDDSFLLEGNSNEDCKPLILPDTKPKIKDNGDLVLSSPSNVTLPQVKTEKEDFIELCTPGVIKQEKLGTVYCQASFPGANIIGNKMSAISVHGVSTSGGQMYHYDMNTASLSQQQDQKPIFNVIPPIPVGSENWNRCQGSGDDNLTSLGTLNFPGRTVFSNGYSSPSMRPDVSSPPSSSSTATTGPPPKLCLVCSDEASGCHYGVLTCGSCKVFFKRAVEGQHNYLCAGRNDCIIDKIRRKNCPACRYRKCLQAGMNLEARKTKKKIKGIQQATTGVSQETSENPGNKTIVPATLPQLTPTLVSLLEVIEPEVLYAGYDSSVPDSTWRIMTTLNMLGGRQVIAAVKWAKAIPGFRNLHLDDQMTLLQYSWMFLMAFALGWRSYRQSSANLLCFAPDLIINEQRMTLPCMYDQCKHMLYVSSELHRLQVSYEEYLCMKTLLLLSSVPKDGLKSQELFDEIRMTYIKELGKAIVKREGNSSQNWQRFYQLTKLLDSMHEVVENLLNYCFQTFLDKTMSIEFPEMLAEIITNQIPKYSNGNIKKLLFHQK
3',5'-cyclic-AMP phosphodiesterase 4B (Homo sapiens), sequence (Q07343 whole entry, looked up): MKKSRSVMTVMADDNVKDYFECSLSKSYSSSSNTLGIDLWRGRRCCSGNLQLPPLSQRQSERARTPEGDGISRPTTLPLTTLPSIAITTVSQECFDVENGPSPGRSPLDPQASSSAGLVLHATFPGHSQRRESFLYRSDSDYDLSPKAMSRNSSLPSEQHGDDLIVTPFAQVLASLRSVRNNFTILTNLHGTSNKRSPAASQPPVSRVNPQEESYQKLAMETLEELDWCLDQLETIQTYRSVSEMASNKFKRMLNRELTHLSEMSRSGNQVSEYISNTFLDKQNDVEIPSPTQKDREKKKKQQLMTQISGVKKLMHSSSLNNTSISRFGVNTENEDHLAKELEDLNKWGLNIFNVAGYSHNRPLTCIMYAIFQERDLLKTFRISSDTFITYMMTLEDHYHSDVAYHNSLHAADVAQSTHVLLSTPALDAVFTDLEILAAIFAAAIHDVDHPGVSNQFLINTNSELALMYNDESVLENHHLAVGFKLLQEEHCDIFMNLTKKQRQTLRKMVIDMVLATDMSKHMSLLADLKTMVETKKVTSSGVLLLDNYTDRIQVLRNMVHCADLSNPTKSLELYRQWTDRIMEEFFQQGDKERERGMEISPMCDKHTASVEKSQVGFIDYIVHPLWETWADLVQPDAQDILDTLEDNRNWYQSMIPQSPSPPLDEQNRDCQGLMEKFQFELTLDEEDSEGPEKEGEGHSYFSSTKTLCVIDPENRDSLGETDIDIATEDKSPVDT
Cytochrome P450 1A2 (Homo sapiens), sequence (P05177 whole entry, looked up): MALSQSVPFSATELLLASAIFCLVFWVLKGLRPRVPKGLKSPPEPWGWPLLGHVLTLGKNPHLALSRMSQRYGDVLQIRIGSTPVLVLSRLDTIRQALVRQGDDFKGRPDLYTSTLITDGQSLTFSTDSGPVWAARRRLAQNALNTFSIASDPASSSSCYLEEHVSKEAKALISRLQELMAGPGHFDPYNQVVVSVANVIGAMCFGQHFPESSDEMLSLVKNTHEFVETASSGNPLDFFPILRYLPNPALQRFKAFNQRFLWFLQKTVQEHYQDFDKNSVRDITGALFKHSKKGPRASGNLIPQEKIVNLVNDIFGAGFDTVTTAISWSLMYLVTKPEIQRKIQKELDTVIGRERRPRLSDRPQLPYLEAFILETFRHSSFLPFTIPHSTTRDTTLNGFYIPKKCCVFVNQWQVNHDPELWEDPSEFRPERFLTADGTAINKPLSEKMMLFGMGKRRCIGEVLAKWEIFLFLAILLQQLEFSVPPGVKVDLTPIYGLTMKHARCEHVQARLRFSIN

Regarding `Cc1ccc(S(=O)(=O)N[C@@H](Cc2ccccc2)C(=O)CCl)cc1`, the Potency in [1] was over 46 µM. In addition, the Potency result in [2] was “inactive”.
Turning to `CCC(=O)O[C@]1(C(=O)CCl)[C@@H](C)C[C@H]2[C@@H]3CCC4=CC(=O)C=C[C@]4(C)[C@@]3(F)[C@@H](O)C[C@@]21C`, the values for the activity change, negative = inhibition in assay [3] and in assay [4] were 3.85% and -24.5%, respectively. The Potency in [1] is < 5.9e-06 µM (active).
In the case of `CC1=CC(=O)c2ccccc2C1=O`, the Potency in [5] was 0.158 µM (active); in assay [1], over 20.6 µM. For the same compound, the activity change, negative = inhibition in [4] was -115% (active). Moreover, the Potency result in assay [2] is “inactive”. Besides, the outcome in assay [6] was inactive.
As to `CCN(CC)CC#CCOC(=O)C(O)(c1ccccc1)C1CCCCC1` (configuration not stated), the activity change, negative = inhibition in assay [3] is -4.6%; in assay [4] it was -93% (active). In [1], the Potency was over 20.6 µM.
Take `Nc1[nH]c(=O)ncc1F`: the activity change, negative = inhibition was 0.602% in assay [3] and 0.663% in assay [4]. In [1], the Potency is over 20.6 µM. Moreover, the Potency entry in assay [2] was “inactive”. Also, the compound was called inactive in assay [6].
For `Cc1ccnc2c1NC(=O)c1cccnc1N2C1CC1`, the Potency in assay [7], in assay [8], in assay [9], in [10], in assay [11] and in assay [12] was over 92 µM throughout. The Potency result in assay [2], in assay [14], in assay [15], in assay [16], in assay [17] and in assay [18] was “inactive” throughout. Moreover, the Potency result in assay [19] is “inactive”. Moreover, in assay [13], the activity change, negative = cytotoxicity is -11%.
As for `CN(C)c1ccc(C(=C2C=CC(=[N+](C)C)C=C2)c2ccc(N(C)C)cc2)cc1`, the Potency in [7] is 5.35 µM (active); in assay [8], 2.75 µM (active); in assay [9], 5.18 µM (active); in [10], 8.58 µM (active); in assay [11], 4.08 µM (active); in assay [12] it was 1.8 µM (active). For the same compound, the Potency in assay [2] was 2 µM (active); in assay [13] it was 1 µM (active); in assay [14], 3.98 µM (active); in assay [15], 2 µM (active); in assay [16] it was 1.58 µM (active); in assay [17] it was 12.6 µM (active). The Potency was 2.51 µM (active) in assay [18] and 31.6 µM (active) in assay [19].
`O=C(O)c1cc(=O)[nH]c(=O)[nH]1`: the Potency in assay [7], in assay [8], in [9], in assay [10], in [11] and in [12] was over 92 µM each time. Also, the Potency result in assay [2], in assay [14], in assay [15], in [16], in [17] and in assay [18] was “inactive” throughout. Besides, the Potency result in assay [19] was “inactive”. In addition, the activity change, negative = cytotoxicity in assay [13] was -4.07%.
Take `N=C(N)c1ccc(OCCCCCOc2ccc(C(=N)N)cc2)cc1`: the Potency in assay [10] is over 92 µM; in assay [11], over 92 µM; in [12], over 92 µM; in assay [1], over 20.6 µM. For the same compound, the Potency entry in [2], in assay [16] and in assay [19] was “inactive” each time. Besides, in [13], the activity change, negative = cytotoxicity is -80.1% (active). In [6], the outcome was inactive.
`COc1ccccc1OCC(O)COC(N)=O` (configuration not stated): the activity change, negative = inhibition was 9.66% in assay [3] and -29.9% in assay [4]. Moreover, the Potency in assay [1] was over 20.6 µM.
For `O=C(N[C@H](CO)[C@H](O)c1ccc([N+](=O)[O-])cc1)C(Cl)Cl`, the Potency in assay [7], in [8], in assay [9], in [10], in [11] and in [12] was over 92 µM throughout. Also, the Potency entry in [2], in assay [14], in [15], in [16], in assay [17] and in assay [18] was “inactive” throughout. Moreover, the Potency entry in [19] is “inactive”. Further, the activity change, negative = cytotoxicity in [13] is -14.2%.
With `O=c1oc2c(O)c(O)cc3c(=O)oc4c(O)c(O)cc1c4c23`, the Potency was 15.8 µM (active) in [5], over 46 µM in assay [1] and 1.26 µM (active) in [2].
For `Cn1c(=O)c2c(ncn2CC(O)CO)n(C)c1=O` (configuration not stated), the activity change, negative = inhibition in assay [3] was 2.4%; in assay [4], 10.5%. Moreover, in assay [1], the Potency is over 20.6 µM.
Regarding `COc1cc2ncnc(Nc3cccc(Cl)c3)c2cc1OC`, the activity change, negative = inhibition in assay [3] is -106% [at 38 µM] (active); in [4], 3.52% [at 38 µM]. Besides, the Potency in assay [1] is over 46 µM. Besides, in assay [2], the Potency result is “inactive”. For the same compound, in assay [6], the compound was called inactive.
On to `CC[C@H](NC(C)C)[C@H](O)c1ccc(O)c2[nH]c(=O)ccc12`, for which the Potency in [1] was over 46 µM.
Regarding `CC(=O)Oc1ccccc1C(=O)Nc1ncc([N+](=O)[O-])s1`, the Potency in assay [8] was 30.6 µM (active); in assay [9], 32.6 µM (active); in assay [12], 20.7 µM (active); in assay [13], 31.6 µM (active); in [14], 31.6 µM (active); in assay [15], 31.6 µM (active). In addition, the Potency in [16] and in assay [17] was 25.1 µM (active) throughout. Moreover, the Potency result in [19] was “inactive”.
